Source: PubChem (Broad Institute)
MITF act – increases MITF-driven TRPM1 promoter luciferase signal; SK-MEL-5 TRPM1-promoter luciferase, 24 h; % of positive control, neutral wells = 0; activation, % at 12.5 µM; 300,000 tested, 0.75% active; AID 588334;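 active = mean activation of at least 80% with every replicate also reaching 80%; inconclusive = mean reaches 80% but some replicate falls short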
Wnt act – Wnt/beta-catenin pathway activation; Wnt/beta-catenin reporter cell assay, activator, plate reader; activation, % at 9.35 µM; 300,000 tested, 1.2% active; in the data active = activation above about 30%, passing the limit was not always enough; inconclusive = no clear call, values can overlap the other calls
Dyrk1A ADPGlo – blocks rat Dyrk1A kinase activity | Q63470 | ADP-Glo luminescence, NFATc1 peptide | inhibition, % at 12.5 µM | 310,000 tested, 0.43% active
miR122 inh – miR-122 inhibition in Huh7 cells; Huh7 miR-122 Renilla luciferase sensor, 48 h; neutral wells = 0, positive control = 100; activation (reporter increase), % at 12.5 µM; 340,000 tested, 0.3% active;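 active = mean replicate activation score at least 90 and every replicate individually at or above 90; inconclusive = only one of the two criteria met; inactive = neither criterion met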;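 also: higher luciferase means less miR-122 activity so hits act as miR-122 inhibitors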
NSD2 inh – NSD2 (human) methyltransferase inhibition; O96028; NSD2 peptide methylation, AlphaScreen, 120 min; inhibition, % at 12.5 µM; 310,000 tested, 0.54% active; AID 743445
Target sequence (O96028 whole entry, looked up): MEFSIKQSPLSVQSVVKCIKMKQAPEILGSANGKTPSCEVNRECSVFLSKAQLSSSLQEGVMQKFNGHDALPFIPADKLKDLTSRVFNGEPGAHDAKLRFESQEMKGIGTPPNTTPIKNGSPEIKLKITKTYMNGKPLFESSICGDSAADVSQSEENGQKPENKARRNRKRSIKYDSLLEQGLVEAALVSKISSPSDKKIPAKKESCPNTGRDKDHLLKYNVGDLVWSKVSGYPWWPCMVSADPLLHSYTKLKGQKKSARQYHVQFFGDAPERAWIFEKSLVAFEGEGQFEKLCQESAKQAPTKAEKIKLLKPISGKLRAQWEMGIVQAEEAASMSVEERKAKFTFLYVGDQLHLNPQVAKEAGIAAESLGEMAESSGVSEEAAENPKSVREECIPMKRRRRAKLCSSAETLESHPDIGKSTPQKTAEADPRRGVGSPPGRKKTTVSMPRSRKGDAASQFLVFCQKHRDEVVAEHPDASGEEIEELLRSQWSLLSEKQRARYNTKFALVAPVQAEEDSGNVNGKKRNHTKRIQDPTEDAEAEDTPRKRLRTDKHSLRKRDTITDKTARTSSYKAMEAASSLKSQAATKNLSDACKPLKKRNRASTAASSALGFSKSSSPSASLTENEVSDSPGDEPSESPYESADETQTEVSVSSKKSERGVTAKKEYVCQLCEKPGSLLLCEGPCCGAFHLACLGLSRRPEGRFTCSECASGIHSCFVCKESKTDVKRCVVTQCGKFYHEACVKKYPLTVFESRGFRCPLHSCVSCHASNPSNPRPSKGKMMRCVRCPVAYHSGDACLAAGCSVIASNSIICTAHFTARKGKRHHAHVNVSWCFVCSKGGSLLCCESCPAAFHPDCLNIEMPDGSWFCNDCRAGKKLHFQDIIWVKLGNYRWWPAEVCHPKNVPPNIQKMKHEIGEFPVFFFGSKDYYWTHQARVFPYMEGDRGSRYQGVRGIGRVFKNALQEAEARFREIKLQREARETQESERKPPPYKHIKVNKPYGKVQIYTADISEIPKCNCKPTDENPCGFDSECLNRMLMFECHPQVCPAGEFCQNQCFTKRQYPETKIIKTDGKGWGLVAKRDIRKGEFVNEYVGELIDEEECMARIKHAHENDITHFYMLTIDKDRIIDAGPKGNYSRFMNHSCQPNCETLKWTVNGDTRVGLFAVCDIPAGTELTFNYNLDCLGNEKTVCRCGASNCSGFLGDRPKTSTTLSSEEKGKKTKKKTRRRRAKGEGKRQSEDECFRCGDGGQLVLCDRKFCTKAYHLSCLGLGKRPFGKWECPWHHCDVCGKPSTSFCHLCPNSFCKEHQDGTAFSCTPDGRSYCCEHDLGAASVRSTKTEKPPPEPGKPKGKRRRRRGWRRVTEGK
INS-1E GSIS act – primary screen for activators of insulin secretion dependent on glucose, INS-1E cells, GLuc reporter luminescence; INS-1E GLuc reporter insulin secretion, 2-3 h; activation, % at 16.6 µM; 370,000 tested, 0.61% active; AID 743287;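 active = lowest replicate activation of at least 40%, so every replicate reaches that level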
A number is an active result; - = inactive; ? = inconclusive; . = no result given. Hits are enriched below; roughly 2.4% of the tested compounds scored in any of these assays. Rule as the data show it, unless noted: active = inhibition above about 50%; inactive = the rest.

SMILES	MITF act	Wnt act	Dyrk1A ADPGlo	miR122 inh	NSD2 inh	INS-1E GSIS act
CCc1nnc(NS(=O)(=O)c2ccc(N)cc2)s1	-	79	-	-	.	-
Cn1cc([N+](=O)[O-])c(C(=O)Nc2ccc(C(=O)N3CCCCC3)cc2)n1	-	-	-	.	-	-
O=C(COc1ccc(Cl)cc1)Nc1ncc([N+](=O)[O-])s1	-	38	-	.	-	.
O=C(Nc1ccc2c(c1)CCC2)c1ccccc1F	-	30	-	.	-	-
Cc1ccc(S(=O)(=O)N(C)C[C@H]2OCCCC[C@@H](C)Oc3ccc(NC(=O)NC4CCCCC4)cc3C(=O)N([C@@H](C)CO)C[C@H]2C)cc1	.	.	.	-	.	-
N#C[C@@H]1[C@@H](c2ccc(C3=CCCC3)cc2)[C@@H](CO)N1C(=O)c1cccc(F)c1	.	.	.	.	.	-
CCCCc1nnc2c(N(C)S(=O)(=O)c3ccccc3)nc3ccccc3n12	-	-	-	-	-	43.6
Oc1cc(O)cc(/C=C/c2ccc(O)c(O)c2)c1	-	-	69.2	-	.	.
CSc1ccccc1OCc1cc(C(=O)NC(C)Cc2cccc(C)n2)no1 (centres undefined)	-	-	-	-	-	-
O=C(c1ccc(S(=O)(=O)Cc2cc(F)ccc2F)c([N+](=O)[O-])c1)N1CCCC1	-	-	-	-	-	76
CS(=O)(=O)c1ccc(C(=O)OCC(=O)N2CCCc3ccccc32)cc1	-	-	-	-	-	-
CCc1nc2ccc(C(=O)NCCc3ccco3)cc2nc1CC	87	.	-	-	-	.
CCCN=C(C)c1c(-c2ccccc2)[nH]n(-c2nc3ccccc3s2)c1=O	.	.	-	-	-	.
C[C@H]1CN([C@@H](C)CO)C(=O)Cc2cc(NC(=O)Nc3ccc4c(c3)OCO4)ccc2O[C@@H]1CN(C)CC1CCCCC1	.	.	.	-	.	-
C[C@@H]1CN([C@H](C)CO)C(=O)c2cc(NS(=O)(=O)c3ccc(F)cc3)ccc2O[C@H]1CN(C)C	.	.	.	-	.	-
CCOc1ccc(/C=C/C(=O)c2ccccc2)cc1OC	-	76	-	.	-	-
O=C(c1cc(-c2ccccc2O)on1)N1CCOCC1	96.2	35.4	-	-	-	-
C[C@@H]1CCCCO[C@@H](CN(C)S(=O)(=O)c2ccc(Cl)cc2)[C@H](C)CN([C@H](C)CO)C(=O)c2cc(NC(=O)CCC(F)(F)F)ccc2O1	.	.	.	-	.	-
C[C@H](CO)N1C[C@H](C)[C@H](CN(C)C(=O)NC2CCCCC2)Oc2ncc(-c3cc4ccccc4o3)cc2C1=O	.	.	.	-	.	-
CC(=O)c1c(C)[nH]c(C(=O)OCc2cccc(C)c2)c1C	-	-	-	-	-	-
C[C@@H]1CN([C@@H](C)CO)C(=O)c2cc(NS(=O)(=O)c3ccccc3)ccc2O[C@H]1CN(C)C(=O)NC1CCCCC1	.	.	.	-	.	-
COC(=O)C[C@@H]1CC[C@@H]2[C@H](COc3ccc(NC(=O)c4cnccn4)cc3C(=O)N2C)O1	.	.	.	-	.	-
C=CCNc1cc(F)ccc1S(=O)(=O)NCC=C	-	-	.	96	.	-
Nc1nc2ccccc2n1/N=C/c1cccnc1	-	.	-	-	-	.
COc1ccc2c3c([nH]c2c1)[C@H](CO)N(C(=O)C1CCCCC1)CC31CN(C(=O)c2ccncc2)C1	.	.	.	.	.	-
SMILES	MITF act	Wnt act	Dyrk1A ADPGlo	miR122 inh	NSD2 inh	INS-1E GSIS act
CC(=O)c1sc(N/N=C\c2ccc(N(C)C)cc2)nc1C	.	-	-	-	-	-
C[C@H](CO)N1C[C@H](C)[C@@H](CN(C)C(=O)Nc2cccc3ccccc23)Oc2ccc(NC(=O)Cc3ccccc3)cc2C1=O	.	.	.	.	.	-
COc1nc(Nc2ccccc2)nc(OC)n1	.	-	-	-	-	41.3
Cc1cccc(NC(=O)CNC(=O)COc2ccc(C(=O)c3ccc(F)cc3)cc2)c1C	-	42	-	.	-	-
Cc1ccc(S(=O)(=O)N(C)C[C@H]2Oc3ccc(NC(=O)Cn4cnnn4)cc3C(=O)N([C@H](C)CO)C[C@@H]2C)cc1	.	.	.	-	.	-
Cc1cccc(NC(=O)CNC(=O)COc2ccc(-c3ccc(C#N)cc3)cc2)c1C	-	-	-	.	-	67
CN(C(=O)[C@H]1O[C@@H](n2cnc(C(N)=O)n2)[C@H](O)[C@@H]1O)c1ccccc1	.	-	.	.	.	187
O=C(/C=C/c1ccc2c(c1)OCO2)c1ccc(F)cc1	-	-	-	-	.	-
C[C@@H]1CN([C@@H](C)CO)C(=O)Cc2cc(NC(=O)CCCN(C)C)ccc2O[C@H]1CN(C)C(=O)Nc1ccc(F)cc1	.	.	.	-	.	-
COc1ccc(NC(=O)COC(=O)CCNC(=O)c2ccccc2)cc1OC	.	.	.	.	-	.
Oc1ccc(/C=N/NC(=S)Nc2cccnc2)cc1O	-	-	-	.	75	-
Cc1ccc(C(=O)Nc2ccc3c(c2)ncn3C)cc1	-	38	-	-	-	.
O=C(Nc1ccccc1)OCC1CCCO1 (centres undefined)	-	-	-	-	.	-
c1ccc(-n2nnnc2-c2cccc3ccccc23)cc1	-	-	-	116.1	-	-
O=c1cccc2n1Cc1cc3ccccc3nc1-2	-	39	-	-	.	.
O=C(c1cccs1)n1nc(-c2ccc(Cl)cc2)nc1NCc1ccco1	.	52	-	.	-	.
CCN(CCO)Cc1csc2ccccc12	-	-	-	.	-	-
O=C(Nc1ccc2c(c1)CCC2)C1CCCN(c2ncccn2)C1 (centres undefined)	85.7	.	-	-	-	-
CC(=O)Nc1cccc(-n2c(=O)n(Cc3ccccc3)c(=O)c3[nH]cnc32)c1	-	-	-	-	-	42.9
C[C@@H]1CCCCO[C@@H](CN(C)Cc2ccc3c(c2)OCO3)[C@H](C)CN([C@H](C)CO)C(=O)c2cc(NC(=O)Nc3ccc(F)cc3)ccc2O1	.	.	.	-	.	-
Cc1nn(-c2ccccc2)c(N)c1N=Nc1cccnc1	97	-	-	.	-	-
C/C(=N\NC(=O)Cc1csc(N2CCOCC2)n1)c1ccccc1	-	.	-	-	-	.
O=C(CSc1nc2ccccc2n1CCc1ccccc1)N1CCOCC1	-	-	-	.	-	-
N#C/C(=N\Nc1ccc(F)cc1)C(=O)C1CC1	.	-	.	-	-	-
Cn1nnnc1Sc1ncnc2scc(-c3ccc(Cl)cc3)c12	-	-	-	-	.	70
COc1cc(C(N)=O)ccc1OCc1ccccc1	-	-	-	-	-	.
CC1=CCC2C(=O)N(c3ccc4ccccc4n3)C(=O)C2C1 (centres undefined)	-	.	-	-	-	.
COc1ccc2oc(C(=O)N3CCc4ccccc43)c(C)c2c1	-	-	-	137	-	-
Cn1c(N)c(C(=O)CSc2nc3ccccc3n2-c2ccccc2)c(=O)n(C)c1=O	-	.	-	-	-	63
